Measured values from ChEMBL document CHEMBL4513216, “Probing the Open Global Health Chemical Diversity Library for Multistage-Active Starting Points for Next-Generation Antimalarials” (ACS Infect Dis, 2020).
The campaign covered roughly 68,000 compounds. About 2,700 (4%) showed an effect of 50% or more. Shown is part of a subset that was picked to be rich in strong results.

Test system: Plasmodium berghei
Assay: Screen against P. berghei liver stage (PbLuc), transformed with Luciferase, at 2uM
Type: functional, HepG2
Details: tested at 2 uM

Row | Structure (SMILES) | INHIBITION [%]
1 | O=C(c1ccncc1)N1CCC(Oc2cccc(C(F)(F)F)c2)CC1 | 26.74
2 | CC(C)c1ccc(OCCC(=O)N2CCC(CC(N)=O)CC2)cc1 | 31.19
3 | CC(C)C(=O)NCCNC(=O)C12CCC(=O)N1c1cc(Cl)ccc1S2 (configuration not stated) | 79.21
4 | CCOCCN1CCN(Cc2coc(-c3cccc(F)c3)n2)CC1 | 62.13
5 | COc1cccc(-n2nnc(C(=O)N3CCCC(C)C3)c2C)c1 (configuration not stated) | 5.91
6 | O=S1(=O)CCCN1Cc1coc(-c2ccc(C(F)(F)F)cc2)n1 | 1.8
7 | NC(=O)C1(CCCc2ccncc2)CCCN1 (configuration not stated) | 46.98
8 | COCC(=O)N1CCCC1c1cccc(Nc2ncc(C)s2)n1 (configuration not stated) | 44.48
9 | CCn1nc(C)c(NC(=O)CN2CCC(c3ccccc3Cl)C2)c1C (configuration not stated) | 50.9
10 | Cc1nc(C)c(C(=O)NCCNc2ncccc2C(F)(F)F)s1 | -90.65
11 | CCC(NC(=O)c1nn(C)cc1C(=O)O)c1ccccc1 (configuration not stated) | 49.95
12 | COc1ncccc1C(=O)N1CCn2c(COCC3CC3)cnc2C1C (configuration not stated) | 30.38
13 | CCOc1ccccc1C(CC(=O)Nc1ncc(C)s1)NC(C)=O (configuration not stated) | -32.89
14 | CCC(CC)c1cc(CNC(=O)N2CCOC(C)C2)on1 (configuration not stated) | -40.76
15 | Cc1ccc(CN2CCc3ncnc(-c4ccncc4)c3CC2)o1 | 76.36
16 | CC(C)N(Cc1cccc(Cl)c1)Cc1nnsc1Cl | 16.72
17 | CC(=O)N(Cc1ncc(C)o1)C1CCN(CCc2cccs2)C1 (configuration not stated) | 64.16
18 | COc1ccc(CC(=O)N2CCCN(c3ccc(C#N)cc3)CC2)cc1 | -28.34
19 | CN(Cc1nnc(C2CC2)n1C)C1CCN(CCc2ccccc2)C1 (configuration not stated) | -11.31
20 | O=C(CN1CC(c2ccccc2)CC1=O)NCc1cc2n(n1)CCNC2 (configuration not stated) | 66.18
21 | CCc1noc(C2CCN(C(=O)CCn3nc(C)cc3C)CC2)n1 | 12.3
22 | O=C1COC2(CCN(Cc3cccs3)CC2)CN1c1cncnc1 | 25.58
23 | CCc1noc(CNCCn2cc(C)cn2)n1 | -24.75
24 | COc1ccc(-n2ccc(C(=O)NCCN3CCCCCC3)n2)cc1 | 23.42
25 | CC(C)c1nnc2n1CCN(Cc1ccc3c(c1)OCO3)CC2 | -21.23
26 | COCCN1C[C@@H]2CC[C@H]1CN(CC(=O)Nc1ccn(C)n1)C2 | 5.28

Row | Structure (SMILES) | INHIBITION [%]
27 | COC1[C@@H]2CC[C@H]1CN(c1nc(C)nc3sccc13)C2 (some centres not stated) | 32.26
28 | COc1ccc(Cl)cc1C(C(=O)O)N(C)Cc1ccon1 (configuration not stated) | -35.07
29 | Cc1cnn(CC2CCCCN2C(=O)c2c(C)noc2C)c1 (configuration not stated) | -13.24
30 | O=C(NC[C@H]1Cn2c(-c3ccccc3)cnc2CO1)C1CC1 | 35.6
31 | CC(=O)N1N=C(c2ccco2)OC1C(=O)NCCc1ccc(F)cc1 (configuration not stated) | 58.6
32 | CC(C)(C(=O)NCC(=O)NCc1ccccc1)c1ccccc1F | -3.22
33 | c1cnn(CC2CN(CCCOc3ccc4c(c3)OCO4)CCO2)c1 (configuration not stated) | -14.46
34 | O=C(COc1cccc2c1CCC2=O)NCc1ccccc1Cl | -21.15
35 | CCN1CCNC(=O)C12CCN(S(=O)(=O)c1ccc(F)cc1)CC2 | 26.55
36 | CCN1CCCC12CCCN(c1ncccn1)C2 (configuration not stated) | -23.31
37 | COc1ccc(C)cc1CN1CCC(c2cc3ncccc3cn2)CC1 | -17.29
38 | Cc1cccc(C(=O)N2CCc3c(CN(C)C)nn(C)c3C2)n1 | -27.08
39 | CC(=O)N1CCCN(C(C(=O)O)c2cccc(C)c2C)CC1 (configuration not stated) | -17.37
40 | CNc1ccccc1C(=O)N(C)CCc1ccccc1 | -88.87
41 | Cc1cc2c(o1)CC(C)(C)CC2NC(=O)CNC(=O)C1CC1 (configuration not stated) | -22.24
42 | COCCn1ccc(=O)c(OCC(=O)Nc2cccc(Cl)c2)c1C | 6.41
43 | O=C(CCc1n[nH]c2c1CCCC2)N1C[C@H]2CC[C@@H](C1)N(CC1CC1)C2 | 35.94
44 | CC(C)Cc1cc(NC(=O)c2ccncc2)n(C)n1 | 25.46
45 | CN(C)c1ncccc1CNC(=O)N1CCCC1c1ccsc1 (configuration not stated) | 43.93
46 | CCc1n[nH]c(SCC(=O)N2CCc3[nH]nc(C4CCC4)c3C2)n1 | 23.45
47 | O=C(NCc1ccccc1OCC1CC1)C1CCOC1 (configuration not stated) | 14.82
48 | CN(C)C(=O)COCC1CN(Cc2ccco2)Cc2ncn(C)c21 (configuration not stated) | -45.9
49 | NC1CCc2c(ccc(=O)n2CC2CC2)C1 (configuration not stated) | 24.86
50 | CCn1nc2c(cc1=O)CN(Cc1cc(C)on1)CC2 | 73.01
51 | CC(C)C(=O)N1CCC(CNc2nc(C(C)C)nc3c2cnn3C)CC1 | 19.12
52 | Cc1nc(NCc2ccc(C)o2)cc(C2CCNCC2)n1 | 7.42

Row | Structure (SMILES) | INHIBITION [%]
53 | Cc1cnc(CN(C)C2CCN(CC(=O)Nc3nccs3)C2)o1 (configuration not stated) | 23.24
54 | c1ccc(-c2nc(CCNCc3cccnc3)co2)cc1 | 30.88
55 | CNc1cccc(C2CCCN(C(=O)c3cnccn3)C2)n1 (configuration not stated) | 36.98
56 | CCn1nc(C)c2c1cnn2CCNS(=O)(=O)c1ccccc1 | 0.36
57 | CN1CCN(C)C2(CCN(Cc3ccsc3)CC2)C1=O | 59.5
58 | O=C(C[C@@H]1COC[C@H]2CN(Cc3ccc(F)cc3)C[C@@H]12)N1CCOCC1 | 20.74
59 | CNC(=O)NC(=O)Cn1cc(-c2ccccc2)cn1 | 54.92
60 | COCCN1CCC2(CCN(c3ncccn3)CC2)C1=O | 0.2
61 | CNC(=O)c1ccnc(CC2COc3c(cccc3OC)C2)c1 (configuration not stated) | -12.13
62 | CCc1cnc(CN(C(C)=O)C2CCN(CC3(O)CCCCC3)C2)o1 (configuration not stated) | 43.79
63 | Cc1cc(C(C)(O)CNC(=O)C2(C)CCCC2)c(C)o1 (configuration not stated) | 65.92
64 | Cc1cnn(CC(C)NCc2nc(-c3cccs3)no2)c1 (configuration not stated) | -41.76
65 | COc1nn(C)c2c1CCCN(S(=O)(=O)c1cccc(F)c1)C2 | 52.47
66 | CC(C)C(=O)NCc1cccc(N2CCCCC2=O)c1 | -8.7
67 | Cc1nnc([C@H]2C[C@H]3OCC[C@H]3N(S(=O)(=O)C3CC3)C2)o1 | 50.32
68 | CC[C@@H]1N(Cc2ccccn2)CCC[C@]12CCC(=O)N2CCOC | 51.05
69 | COc1ccccc1CN(Cc1cccnc1)Cc1nccs1 | 32.97
70 | O=C(c1cc(=O)[nH]c(=O)[nH]1)N1CCCCC1c1nc2cc(F)ccc2[nH]1 (configuration not stated) | -18.49
71 | CN(C)c1nc2c(c(N(C)C)n1)CCN(C(=O)CN1CCC(O)CC1)C2 | 13.99
72 | CCOCC1CN(c2ccc(C)nn2)Cc2nn(CC)cc21 (configuration not stated) | -3.19
73 | CCCS(=O)(=O)N1CCC(Nc2c(F)cc(C#N)cc2F)CC1 | 10.85
74 | COCCN(Cc1cccc(OCCO)c1)Cc1ccccc1F | 58.42
75 | Cc1cnn(CCNCc2ccc(OCc3cccnc3)cc2)c1 | 88.86
76 | O=S(=O)(NCC1OCCc2cn(Cc3ccccn3)nc21)C1CC1 (configuration not stated) | 50.32
77 | CCn1c(C)cc(C(=O)NCc2cccc(NS(C)(=O)=O)c2)c1C | -6.29
78 | CC(C)NS(=O)(=O)c1cc(C(=O)O)cc(-c2ccccc2F)c1 | 38.83

Row | Structure (SMILES) | INHIBITION [%]
79 | CC(C)C(C)(O)CNc1cccc(F)c1C#N (configuration not stated) | 28.1
80 | c1ccc(-n2nnnc2NCc2ccc3c(c2)OCO3)cc1 | -26.04
81 | COCc1cc(CNC(=O)c2c(O)cccc2O)n[nH]1 | 30.93
82 | CCc1ncc(C(=O)NCCNC(=O)Cc2ccc(F)cc2)s1 | 61.99
83 | COC(=O)CC1CCCCN1CC(=O)Nc1cc(F)ccc1F (configuration not stated) | 30.82
84 | COCC1CN(CC2CC2)Cc2nn(CC3CC3)cc21 (configuration not stated) | 11.34
85 | CN(C)[C@@H]1CCN(C(=O)Cc2cccs2)[C@H]1Cc1ccncc1 | -23.59
86 | c1ccc(Cn2ccnc2CN2CCOC(Cn3cccn3)C2)cc1 (configuration not stated) | 11.1
87 | O=C(NCCN1CCCCC1=O)C1CCC(=O)N(C2CCCC2)C1 (configuration not stated) | 54.29
88 | O=C(NCC1CC1)[C@@H]1CCO[C@@H]2CCN(Cc3ccsc3)C[C@H]21 | 28.38
89 | CCn1cnnc1CNC(=O)N1CCN(c2ccccc2OC)CC1 | 33.61
90 | CC(=O)N1CC[C@H]2OCC[C@@]2(C(=O)NCc2cnc(C)cn2)C1 | -41.74
91 | O=C(NCc1cccc(F)c1)NCC(O)c1cccc(F)c1 (configuration not stated) | -70.27
92 | O=C(CO)N1CCOC2(CCCN(c3ncc(F)cn3)C2)C1 (configuration not stated) | 14.27
93 | CCC(C)NC(=O)c1nnn(-c2cccc3c2CCN(C)C3)c1C (configuration not stated) | -46.36
94 | Cc1cccc2c1ccn2CCC(=O)O | 4.39
95 | OCc1c(Cl)ncn1-c1ccc(F)cc1 | 22.43
96 | CCc1nc(CN2CCOC(Cn3nc(C)cc3C)C2)no1 (configuration not stated) | -7.73
97 | c1cc(-c2noc(C3CCC3)n2)cc(N2CCCCC2)n1 | -23.44
98 | CN1CCN(C(=O)[C@H]2C[C@H]3[C@H](CCN3Cc3nccs3)O2)CC1 | 37.54
99 | Cc1cc(CN2CCOC(CN(C)C)C2)no1 (configuration not stated) | 16.64
100 | Cc1csc2ncc(-c3ccnc(N4CCN(C)CC4)n3)c(=O)n12 | -23.11
101 | Cc1cc(NCCO)nc(-c2ccccc2O)n1 | -4.81
102 | Cc1cccc(N2CCN(C(=O)Cc3ccccc3O)C(C)C2)n1 (configuration not stated) | 10.49
